Experiment [1] can be described thus: qHTS assay to identify small molecule antagonists of the glucocorticoid receptor (GR) signaling pathway - cell viability counter screen (AID 720693). Also: nearly all actives have a fitted effect of over 55% in size. Conditions: GR-bla HeLa viability, CellTiter-Glo luminescence, 18 h, with 5 nM dexamethasone present; series mostly up to 58.5 µM. (In general: Quantitative high-throughput screening tests each substance at several concentrations.)

Experiment [2] in a line: qHTS assay for identifying genotoxic compounds that show differential cytotoxicity against isogenic chicken DT40 cell lines with known DNA damage response pathways - wild type cell line (AID 743012). Also: nearly all actives have a fitted effect of over 60% in size. Also: potency is read from the fitted curve at half-maximal effect. Conditions: DT40 wild type chicken cells viability, CellTiter-Glo, 40 h; series mostly up to 68.4 µM. In outline:
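Viability by ATP luminescence (CellTiter-Glo, 30 min RT) after 40 h compound treatment at 37 C/5% CO2, using 300 parental DNA repair-proficient DT40 cells per well.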

Experiment [3] is described as follows: qHTS assay for identifying genotoxic compounds that show differential cytotoxicity against isogenic chicken DT40 cell lines with known DNA damage response pathways - Rev3 mutant cell line (AID 743014). Also: nearly all actives have a fitted effect of over 55% in size. Also: potency is read from the fitted curve at half-maximal effect. Conditions: chicken DT40 Rev3-/- viability, CellTiter-Glo, 40 h; series mostly up to 68.4 µM.
Experiment [4] can be described thus: qHTS assay to identify small molecule antagonists of the androgen receptor (AR) signaling pathway - cell viability counter screen (AID 743033; also: nearly all actives have a fitted effect of over 45% in size; also: potency is read from the fitted curve at half-maximal effect). Conditions: AR-bla HEK293 viability, CellTiter-Glo luminescence, 16 h; series mostly up to 58.5 µM.
The nature of experiment [5]: qHTS assay to identify small molecule antagonists of the androgen receptor (AR) signaling pathway using the MDA cell line - cell viability counter screen (AID 743041; also: nearly all actives have a fitted effect of over 45% in size). Particulars: MDA-kb2 viability, CellTiter-Fluor, 16 h, cells co-treated with R1881 androgen agonist; series mostly up to 70.3 µM. In outline:
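Cytotoxicity counter screen: MDA-kb2 AR-luc cells, compound + R1881, 16 h, 37C, 0% CO2; CellTiter-Fluor added at 15.5 h, fluorescence read after 30 min.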

A short description of experiment [6]: qHTS assay to identify small molecule antagonists of the thyroid receptor (TR) signaling pathway - cell viability counter screen (AID 743064). Also: nearly all actives have a fitted effect of over 50% in size. Also: potency is read from the fitted curve at half-maximal effect. Conditions: GH3.TRE-Luc viability, CellTiter-Fluor, 24 h; series mostly up to 70.3 µM. Put shortly:
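In rat pituitary GH3.TRE-Luc reporter cells co-exposed to compound and 1 nM T3 for 23.5 h, cytotoxicity was assessed with CellTiter-Fluor in the same wells, read by fluorescence.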

A short description of experiment [7]: qHTS assay to identify small molecule antagonists of the thyroid receptor (TR) signaling pathway (AID 743065). Also: nearly all actives have a fitted effect of over 55% in size. Also: potency is read from the fitted curve at half-maximal effect. Conditions: GH3.TRE-Luc, T3-stimulated luciferase inhibition, 23.5 h; series mostly up to 70.3 µM. In outline: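 GH3.TRE-Luc rat pituitary cells (two TREs driving luciferase) were dosed with compound, then stimulated with 1 nM T3 (final) for 23.5 h at 37 C. ONE-Glo luminescence was the read-out, with CellTiter-Fluor fluorescence as the cytotoxicity counter-screen.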

Experiment [8] concerns thyroid hormone receptor (rat, GH3 cells). Kind of experiment: qHTS assay to identify small molecule agonists of the thyroid receptor (TR) signaling pathway (AID 743066; calls by dose curve). Particulars: GH3.TRE-Luc cells, TR agonist luciferase, 24 h; series mostly up to 83.9 µM.
The nature of experiment [9]: qHTS assay to identify small molecule antagonists of the estrogen receptor alpha (ER-alpha) signaling pathway - cell viability counter screen (AID 743074; calls by dose curve;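 also: HEK293 cells carrying ER-alpha-UAS-bla reporter stimulated with 17beta-estradiol; nearly all actives have a fitted effect of over 45% in size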). Particulars: ERalpha-bla HEK293 viability, CellTiter-Glo luminescence, 18 h; series mostly up to 69.4 µM.
Experiment [10] can be described thus: qHTS assay to identify small molecule antagonists of the estrogen receptor alpha (ER-alpha) signaling pathway using the BG1 cell line - cell viability counter screen (AID 743081).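 Also: compound given together with 17beta-estradiol as the ER stimulus; nearly all actives have a fitted effect of over 45% in size.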 Particulars: BG1Luc4E2 viability, CellTiter-Fluor, 22 h; series mostly up to 70.3 µM.
In another experiment the target is Aromatase (Homo sapiens) (UniProt P11511). Briefly: qHTS assay to identify aromatase inhibitors (AID 743083). Also: nearly all actives have a fitted effect of over 55% in size. Particulars: MCF-7 aro ERE, testosterone-driven ERE luciferase, 24 h; series mostly up to 70.3 µM.
Experiment [11] in a line: qHTS assay for identifying genotoxic compounds that show differential cytotoxicity against isogenic chicken DT40 cell lines with known DNA damage response pathways - Rad54/Ku70 mutant cell line (AID 743015). Also: nearly all actives have a fitted effect of over 60% in size. Also: potency is read from the fitted curve at half-maximal effect. Conditions: DT40 Rad54/Ku70 mutant viability, CellTiter-Glo, 40 h; series mostly up to 66.8 µM.
The target in experiment [12] is Androgen receptor (Homo sapiens) (UniProt P10275). Kind of experiment: qHTS assay to identify small molecule antagonists of the androgen receptor (AR) signaling pathway (AID 743035; active = well fitted inhibition curve with a large enough effect in the signal ratio in the repeat runs, not every such curve was filed as active; inconclusive = weak or mixed curves, or effect the other way; inactive = no such curve, though single readings can be large or run the other way; the % refers to the signal ratio). Particulars: HEK293 AR-UAS-bla, R1881-stimulated, beta-lactamase FRET, 16 h; series mostly up to 58.5 µM. Put shortly:
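Antagonist mode: AR-bla HEK293 cells co-treated with test compounds and agonist R1881 for 16 h at 37C, 5% CO2. Beta-lactamase activity read as FRET fluorescence after 2 h room-temperature substrate loading.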

The target is the same in experiment [13]. Briefly: qHTS assay to identify small molecule agonists of the androgen receptor (AR) signaling pathway (AID 743036; active = well fitted activation curve with a large enough effect in the signal ratio in the repeat runs, with a control signal flat, not every such curve was filed as active; inconclusive = weak or mixed curves, or effect the other way; inactive = no such curve, though single readings can be large or run the other way; the % refers to the signal ratio). Particulars: HEK293 AR-UAS-bla GripTite, beta-lactamase FRET ratio, 16 h; series mostly up to 62.4 µM. Put shortly:
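Cell-based FRET reporter assay: HEK293 line with a UAS-beta-lactamase construct, compounds added in DMSO, 16 h exposure at 37C, then 2 h substrate step at room temperature and fluorescence intensity read.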

Experiment [14] shares this target. Briefly: qHTS assay to identify small molecule agonists of the androgen receptor (AR) signaling pathway using the MDA cell line (AID 743040; also: nearly all actives have a fitted effect of over 20% in size). Particulars: MDA-kb2 AR-luc cells, MMTV luciferase, 16 h; activity change: at 70.3 µM (top of the series), stronger effect = higher value. In outline:
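Luciferase read-out, ONE-Glo, 30 min RT. Cells: MDA-kb2 AR-luc, MMTV promoter with AR and GR response elements. Compound exposure 16 h, 37C, 0% CO2, after 5 h pre-incubation. qHTS agonist mode.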

Experiment [15] has the same target. Briefly: qHTS assay to identify small molecule antagonists of the androgen receptor (AR) signaling pathway using the MDA cell line (AID 743042; also: nearly all actives have a fitted effect of over 55% in size). Conditions: MDA-kb2 AR-luc, MMTV luciferase, R1881 antagonist, 16 h; series mostly up to 70.3 µM. Put shortly:
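MDA-kb2 breast carcinoma cells carrying MMTV-luciferase (AR/GR responsive) were co-treated with compounds and the agonist R1881 for 16 h at 37C. Inhibition read as ONE-Glo luminescence; CellTiter-Fluor fluorescence measured in parallel for cytotoxicity.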

Experiment [16] deals with Estrogen receptor (Homo sapiens) (UniProt P03372). Briefly: qHTS assay to identify small molecule agonists of the estrogen receptor alpha (ER-alpha) signaling pathway (AID 743075; calls by dose curve;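 also: HEK293 GripTite cells with ER-alpha and UAS-driven beta-lactamase reporter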). Conditions: HEK293 ER-alpha-UAS-bla, beta-lactamase FRET ratio, 18 h; series mostly up to 70.1 µM.
Experiment [17] shares this target. Kind of experiment: qHTS assay to identify small molecule agonists of the estrogen receptor alpha (ER-alpha) signaling pathway using the BG1 cell line (AID 743079). Also: nearly all actives have a fitted effect of over 20% in size. Particulars: BG1Luc4E2 cells, ERE-luciferase agonist, 22 h; series mostly up to 70.3 µM.
The nature of experiment [18]: qHTS assay to identify small molecule antagonists of the estrogen receptor alpha (ER-alpha) signaling pathway using the BG1 cell line (AID 743080; calls by dose curve;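 also: BG1 cells stimulated with 17beta-estradiol alongside compound; nearly all actives have a fitted effect of over 25% in size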; also: potency is read from the fitted curve at half-maximal effect). Conditions: BG1Luc4E2 ERE-luciferase antagonist mode, luminescence; series mostly up to 70.3 µM. In outline: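 Luciferase inhibition measured with ONE-Glo after 30 min at RT in BG1Luc4E2 cells given test compounds and 17beta-estradiol for 21.5 h at 37 C; CellTiter-Fluor viability read in the same wells beforehand.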

In experiment [19] the target is Estrogen receptor (Homo sapiens) (UniProt P03372). Kind of experiment: qHTS assay to identify small molecule antagonists of the estrogen receptor alpha (ER-alpha) signaling pathway (AID 743069; active = well fitted curve in the direction sought with a large enough effect in the signal ratio in the repeat runs, not every such curve was filed as active; inconclusive = weak or mixed curves, or effect the other way; inactive = no such curve, though single readings can be large or run the other way; the % refers to the signal ratio; also: potency is read from the fitted curve at half-maximal effect). Particulars: HEK293 ER-alpha-UAS-bla, beta-lactamase ratio, antagonist mode; series mostly up to 69.4 µM. In outline:
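Beta-lactamase FRET fluorescence is read after 2 hr at room temperature with LiveBLAzer B/G substrate. Before that, ER-alpha-bla HEK293 cells sit 4 hr after plating, then receive compound plus 17beta-estradiol and incubate 18 hr at 37C.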

Several values for one entry are separate records, joined by “and”; a condition that tells them apart may be missing. Equal values may be shown once. More than one record can exist for a structure, and the calls need not agree. Activity calls are given as the source filed them. Unless noted, calls follow the shape of the dose curve; as a rule, active = well fitted curve in the direction sought with a large enough effect in the repeat runs; inconclusive = weak or mixed curves; inactive = no such curve, though single readings can be large; an effect the other way counts as inactive or inconclusive.

Sequence of Aromatase (Homo sapiens) (P11511 whole entry, looked up): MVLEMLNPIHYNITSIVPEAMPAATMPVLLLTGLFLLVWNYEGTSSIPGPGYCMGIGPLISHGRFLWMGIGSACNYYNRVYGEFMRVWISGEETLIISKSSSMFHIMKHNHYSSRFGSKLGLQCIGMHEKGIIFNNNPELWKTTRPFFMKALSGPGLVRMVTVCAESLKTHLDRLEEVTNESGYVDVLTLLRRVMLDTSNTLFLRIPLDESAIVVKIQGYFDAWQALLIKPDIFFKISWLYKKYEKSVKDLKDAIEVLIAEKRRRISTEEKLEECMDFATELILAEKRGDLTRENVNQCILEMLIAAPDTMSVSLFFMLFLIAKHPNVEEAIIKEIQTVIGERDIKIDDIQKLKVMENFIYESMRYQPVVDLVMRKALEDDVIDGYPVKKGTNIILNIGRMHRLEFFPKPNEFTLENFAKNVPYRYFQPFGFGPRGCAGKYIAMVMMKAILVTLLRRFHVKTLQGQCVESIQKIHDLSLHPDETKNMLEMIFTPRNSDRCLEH
Sequence of Estrogen receptor (Homo sapiens) (P03372 whole entry, looked up): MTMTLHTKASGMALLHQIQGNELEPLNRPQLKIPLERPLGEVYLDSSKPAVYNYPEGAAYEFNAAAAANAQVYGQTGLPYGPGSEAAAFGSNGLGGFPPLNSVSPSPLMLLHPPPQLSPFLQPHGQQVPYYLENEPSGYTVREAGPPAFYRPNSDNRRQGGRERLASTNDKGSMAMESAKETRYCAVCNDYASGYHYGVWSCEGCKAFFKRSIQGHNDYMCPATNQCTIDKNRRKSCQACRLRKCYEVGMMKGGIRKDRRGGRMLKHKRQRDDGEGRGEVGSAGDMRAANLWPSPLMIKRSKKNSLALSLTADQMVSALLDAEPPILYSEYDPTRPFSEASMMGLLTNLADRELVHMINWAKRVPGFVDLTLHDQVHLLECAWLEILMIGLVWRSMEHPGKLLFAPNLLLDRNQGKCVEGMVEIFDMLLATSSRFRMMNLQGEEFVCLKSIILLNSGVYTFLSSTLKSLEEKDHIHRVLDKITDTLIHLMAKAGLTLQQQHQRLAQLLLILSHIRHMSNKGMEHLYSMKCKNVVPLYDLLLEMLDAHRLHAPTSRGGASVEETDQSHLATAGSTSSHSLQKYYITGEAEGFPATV
Sequence of Androgen receptor (Homo sapiens) (P10275 whole entry, looked up): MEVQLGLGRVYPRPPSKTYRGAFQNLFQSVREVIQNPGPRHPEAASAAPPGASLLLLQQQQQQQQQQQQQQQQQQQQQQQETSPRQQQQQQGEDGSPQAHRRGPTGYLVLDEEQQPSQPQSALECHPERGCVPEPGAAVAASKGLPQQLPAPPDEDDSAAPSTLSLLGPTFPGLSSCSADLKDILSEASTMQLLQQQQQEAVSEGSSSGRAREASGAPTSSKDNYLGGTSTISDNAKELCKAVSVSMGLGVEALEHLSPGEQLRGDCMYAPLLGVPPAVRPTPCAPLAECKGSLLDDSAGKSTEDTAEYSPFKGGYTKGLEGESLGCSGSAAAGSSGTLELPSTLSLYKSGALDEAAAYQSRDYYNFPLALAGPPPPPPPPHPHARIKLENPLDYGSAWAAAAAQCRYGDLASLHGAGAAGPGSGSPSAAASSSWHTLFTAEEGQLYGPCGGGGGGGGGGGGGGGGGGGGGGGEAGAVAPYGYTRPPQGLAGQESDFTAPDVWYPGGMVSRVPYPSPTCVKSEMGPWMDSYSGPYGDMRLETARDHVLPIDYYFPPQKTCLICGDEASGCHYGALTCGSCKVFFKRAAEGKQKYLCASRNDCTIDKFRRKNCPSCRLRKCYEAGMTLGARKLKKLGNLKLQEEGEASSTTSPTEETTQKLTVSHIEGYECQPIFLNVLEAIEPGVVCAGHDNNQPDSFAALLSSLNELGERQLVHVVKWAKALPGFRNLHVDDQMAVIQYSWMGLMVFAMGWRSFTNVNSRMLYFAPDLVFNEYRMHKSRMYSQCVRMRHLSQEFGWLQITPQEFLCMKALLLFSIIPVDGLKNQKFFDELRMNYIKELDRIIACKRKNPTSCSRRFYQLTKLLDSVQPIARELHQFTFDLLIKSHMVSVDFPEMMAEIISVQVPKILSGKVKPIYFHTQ

Consider `Cc1ccc(N)c(N)c1`, for which the Potency entry in experiment [1], in [4], in [5], in [8], in experiment [9] and in [10] was “inactive” in each case. Besides, the Potency in experiment [2] is 54.6 µM (active) and 17.2 µM (active); in experiment [3], 30.7 µM (active) and 21.7 µM (active); in experiment [6], 13.7 µM (active) and 24.3 µM (active); in [7] it was 12.2 µM (active) and 19.3 µM (active).

Take `C=CCc1ccc(OC)cc1`: the Potency entry in [1], in [2], in [4], in experiment [5], in experiment [6] and in [7] was “inactive” throughout. The Potency result (in experiment [8]; in experiment [9]; in [10]; in the experiment with Aromatase (Homo sapiens)) was “inactive” throughout. For the same molecule, in experiment [3], the Potency is 26.5 µM (active).

On to `c1cc(OCC2CO2)ccc1Cc1ccc(OCC2CO2)cc1` (stereo unspecified), for which the Potency in [2] was 13.7 µM (active); in [3], 2.44 µM (active) and 1.54 µM (active); in experiment [11] it was 61.4 µM (active) and 15.4 µM (active); in experiment [6] it was 43.5 µM (active) and 48.6 µM (active); in experiment [7] it was 24.4 µM (active) and 21.7 µM (active). Also, the Potency entry in experiment [4], in experiment [12], in [13], in experiment [14], in experiment [5] and in experiment [15] was “inactive” throughout. In addition, the Potency entry in [8], in experiment [9], in experiment [16], in experiment [17], in experiment [18] and in experiment [10] was “inactive” throughout. Further, the Potency entry in the experiment with Aromatase (Homo sapiens) was “inactive”.

With `C=CCN(CC=C)C(=O)C(Cl)Cl`, the Potency result in experiment [1], in experiment [2], in [3], in [4], in experiment [5] and in [6] was “inactive” in each case. For the same molecule, the Potency result (in experiment [7]; in experiment [8]; in experiment [9]; in experiment [10]; with Aromatase (Homo sapiens)) was “inactive” each time.

In the case of `O=Cc1ccco1`, the Potency entry in experiment [1], in [2], in experiment [3], in [4], in [5] and in experiment [6] was “inactive” throughout. Besides, the Potency result (in [7]; in [8]; in experiment [9]; in [10]; with Aromatase (Homo sapiens)) was “inactive” throughout.

`C=CC(=O)OCCO`: the Potency result in [1], in experiment [3], in [4], in experiment [5], in experiment [6] and in experiment [7] was “inactive” throughout. Besides, the Potency result in [8], in [9] and in [10] was “inactive” throughout. Moreover, the Potency result in experiment [11] was “inactive and 43.3 µM (active)”.

On to `Oc1c(Cl)c(Cl)c(Cl)c(Cl)c1Cl`, for which the Potency result (in experiment [3]; in experiment [5]; in experiment [8]; in [16]; in [10]; with Aromatase (Homo sapiens)) was “inactive” each time. For the same molecule, the Potency was 21.4 µM (active) in experiment [4]; 26.8 µM (active) in experiment [6]; 8.46 µM (active) and 27.2 µM (active) in experiment [7]; 8.54 µM [inconclusive] (active) in experiment [19]; 59.9 µM (active) and 27.2 µM (active) in experiment [18].

On to `Nc1ccc(Cl)cc1N`, for which the Potency in [11] was 42.3 µM (active); in [6], 42 µM (active); in [7] it was 24.3 µM (active). In addition, the Potency entry (in experiment [5]; in [15]; in [8]; in experiment [9]; in [10]; with Aromatase (Homo sapiens)) was “inactive” each time.

These data come from PubChem BioAssay (Tox21).
